Measured values published in PubChem BioAssay AID651813 (National Center for Advancing Translational Sciences (NCATS), 2012).
The whole screen tested about 2,100 compounds, of which about 1,100 (52%) were called active. About 27% were inconclusive and are not listed. So high a share suggests a set chosen from earlier hits. Some of the results follow. Unmarked numbers belong to inactive results. Calls come from the whole dose curve; as a rule, active = well fitted inhibition curve with a large enough effect; inconclusive = small, poorly fitted or top-dose-only effect; inactive = no such curve, though single readings can be large or run the other way.
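Note: hits raise yellow fluorescence by blocking Vif-driven A3G-eYFP degradation; nearly all actives have a fitted effect of over 70% in size.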
Potency is the fitted concentration of half-maximal effect.
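Throughout, for max response: max response given as percent of control signal.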

The compounds below were run against DNA dC->dU-editing enzyme APOBEC-3G (Homo sapiens) (UniProt Q9HC16) (assay: qHTS for inhibitors of Vif-A3G interactions: Cherry picks counterscreen). Conditions: HeLa A3G-eYFP + Vif (tagged APOBEC3G with the HIV-1 protein that degrades it), eYFP fluorescence, 24 h.
Sequence of DNA dC->dU-editing enzyme APOBEC-3G (Homo sapiens) (Q9HC16 whole entry, looked up): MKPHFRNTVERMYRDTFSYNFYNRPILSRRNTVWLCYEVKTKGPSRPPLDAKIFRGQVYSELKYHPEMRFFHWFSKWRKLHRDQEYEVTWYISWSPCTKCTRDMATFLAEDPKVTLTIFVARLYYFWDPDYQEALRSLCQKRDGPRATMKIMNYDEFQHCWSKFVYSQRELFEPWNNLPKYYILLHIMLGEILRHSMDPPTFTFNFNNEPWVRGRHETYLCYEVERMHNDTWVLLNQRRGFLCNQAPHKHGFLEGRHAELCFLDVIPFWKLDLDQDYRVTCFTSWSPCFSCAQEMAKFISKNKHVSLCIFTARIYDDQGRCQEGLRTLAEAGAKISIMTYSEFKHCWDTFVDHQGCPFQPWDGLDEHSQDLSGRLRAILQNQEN
How it was run: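 Readout is eYFP fluorescence (488 nm excitation, 500-530 nm emission) measured on Acumen Explorer after 24 h compound exposure, several concentrations, at 37 deg C. Cells: HeLa stably co-expressing Vif and C-terminally eYFP-tagged A3G; MG132 positive control.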
In the case of `Cc1cccc(-n2c(N)c(-c3nc4ccccc4n3C)c3nc4ccccc4nc32)c1`, the max response is reported as -1.87%.
`Cc1cccc2cc3c(N)c(C(=O)N4CCc5ccccc54)sc3nc12` was tested, and the Potency was 7.31 µM (active).
In the case of `COc1ccc(COc2cc(-c3cccc(OC)c3)nc3ccc(NC(=O)c4ccc(OC)cc4)cc23)cc1`, the Potency is reported as 3.53 µM (active).
In the case of `C=C(/C=C/c1ccc(N(C)C)cc1)c1nc2ccccc2s1`, the Potency is reported as 16.4 µM (active).
`CCOC(=O)c1cnc(-n2nc(C)cc2C)nc1NNc1cc(C)nc(-c2ccccc2)n1` showed a max response of 14.5%.
With `CC(=O)c1cccc(NC(=S)N2c3ccccc3CC2C)c1` (centres undefined) the max response was 10.2%.
In the case of `CC(=O)Nc1ccc(-c2ccnc3c2CC(C(=O)NCc2ccccc2)O3)cc1` (centres undefined), the Potency is reported as 0.444 µM (active).
For `COc1ccc(S(=O)(=O)N2c3ccccc3OCC2CC(=O)O)cc1` (centres undefined), the Potency was 12.5 µM (active).
In the case of `Cc1ccc(/C=C2/CNC/C(=C/c3ccc(C)cc3)C2=O)cc1`, the Potency is reported as 5.59 µM (active).
`Cc1ccc(CNC(=O)c2cccc3c2C(=O)c2ccc(N4CCC(C)CC4)cc2S3(=O)=O)cc1` gave a max response of -0.215%.
For `CCCCCCCNc1ccc(/C=C/c2ccnc3ccccc23)cc1`, the Potency was 11.6 µM (active).
In the case of `CC(=O)Nc1ccc(S(=O)(=O)N2CCSc3ccccc32)cc1`, the Potency is reported as 4.98 µM (active).
`CN(C)c1ccc(/C=C/C(=O)c2c(O)c3ccccc3oc2=O)cc1` was tested, and the Potency was 1.3 µM (active).
`COC(=O)c1sccc1S(=O)(=O)N(CC(=O)Nc1cc(F)ccc1F)c1ccc(C)c(C)c1` showed a max response of -2.7%.
With `C/C(=N/Nc1ccc([N+](=O)[O-])cc1)c1c[nH]c2ccccc12` the Potency was 18.4 µM (active).
With `CCn1c(CNC(=O)c2cc(OC)c(OC)c(OC)c2)cc2cc(C)ccc21` the max response was -10.2%.
With `O=C(Nc1ccc2c(c1)OCCO2)C(=O)c1c[nH]c2ccccc12` the Potency was 6.27 µM (active).
For `COC(=O)c1cc(C(=O)N2CCN(c3ccccc3OC)CC2)cc([N+](=O)[O-])c1`, the Potency was 1.12 µM (active).
In the case of `O=C1NC(=Nc2ccc(O)cc2)S/C1=C/c1ccco1`, the Potency is reported as 8.86 µM (active).
With `O=[N+]([O-])c1ccccc1C1Nc2cccc3cccc(c23)N1` the max response was 7.07%.
With `COCc1ccc(O)c2ncccc12` the max response was 15.6%.
`CC(C)NC(=S)N/N=C1\CCCCc2ccccc21` was tested, and the max response was -0.219%.
With `Cc1c2ccccc2nc2c(F)c(NC(C)C)c(F)c(F)c12` the Potency was 8.2 µM (active).
In the case of `CCCSc1nnc(N2C(=O)C(O)=C(C(=O)c3ccco3)C2c2ccccc2F)s1` (centres undefined), the max response is reported as -7.3%.
For `CC(OC(=O)/C(C#N)=C/c1ccc(N(C)C)cc1)C(=O)N(C)Cc1ccccc1` (centres undefined), the Potency was 23.1 µM (active).
`Cc1ccc(Cn2c(SCc3ccc(C(=O)NC4CCCC4)cc3)nc3ccncc32)cc1` was tested, and the max response was -1.29%.
In the case of `CCSc1nc2ccccc2n1C(=O)/C=C/c1ccc(OC)c(OC)c1`, the Potency is reported as 4.98 µM (active).
With `CN1/C(=C\C=C2/SC(=S)NC2=O)C(C)(C)c2ccccc21` the Potency was 3.53 µM (active).
`O=C(Oc1ccc(Cl)c2cccnc12)c1ccco1` was tested, and the max response was 17.4%.
In the case of `CNc1cncc(-c2cc(C)c(O)c(C)c2)n1`, the Potency is reported as 4.98 µM (active).
For `FC(F)(Cl)c1nnc2ccc(Cl)nn12`, the Potency was 6.27 µM (active).
With `COC(=O)C1=COC(C)C2CN3CCc4c([nH]c5cc(OC)c(OC)cc45)C3CC12` (centres undefined) the max response was -25.2%.
For `CCN(CC)C(=O)CSC(Nc1cccc(F)c1)=C(C#N)C#N`, the Potency was 13 µM (active).
For `CCOc1ccc(NC(=O)Cn2c(=O)n(Cc3ccc(C(=O)NCc4ccc(C)cc4)cc3)c(=O)c3ccccc32)cc1`, the Potency was 13 µM (active).
`Cc1ccc(C=Nc2ccccc2C(N)=O)s1` was tested, and the Potency was 2.5 µM (active).
`CC(=O)Nc1sc(/C(C#N)=C\c2cccc(Cl)c2)nc1-c1ccc(C)cc1` was tested, and the Potency was 4.61 µM (active).
For `O=S(=O)(Nc1nc2ccccc2nc1Nc1cccc(S(=O)(=O)N2CCCCC2)c1)c1ccccc1`, the Potency was 20.6 µM (active).
In the case of `CC(=O)Nc1cccc(-c2ccnc3c2CC(C(=O)Nc2ccc4c(c2)OCO4)O3)c1` (centres undefined), the Potency is reported as 1.25 µM (active).
For `CCN(C)c1ccc(/C=N\n2nnnc2N)cc1`, the Potency was 5.59 µM (active).
`CCCc1nc2c(C)cc(Br)cn2c1Cc1ccccc1` was tested, and the max response was -5.65%.
In the case of `CC1(C(=O)NCc2ccccc2)Cc2c(-c3cccc(C(N)=O)c3)ccnc2O1` (centres undefined), the Potency is reported as 6.27 µM (active).
`Cc1noc(C)c1COc1ccc(C(=O)NNC(=O)c2ccccc2F)cc1` was tested, and the Potency was 8.86 µM (active).
`CCN(Cc1ccccc1)c1ccc(/C=C/c2nccc3ccccc23)cc1` was tested, and the Potency was 13 µM (active).
With `CCOC(=O)c1[nH]c(C)c(C(=O)Nc2cc(OC)ccc2OC)c1C` the Potency was 3.53 µM (active).
With `COc1c(-c2ccc(O)c(O)c2)oc2cc(O)cc(O)c2c1=O` the Potency was 7.9 µM (active).
With `COc1cc2nc(/C=C/c3ccc(N(C)C)cc3)sc2cc1SC` the Potency was 5.17 µM (active).
In the case of `COc1ccc2[nH]cc(/C=C/c3cc[n+](C)cc3)c2c1`, the Potency is reported as 9.2 µM (active).
Work on `Cc1ccc(CSc2nc(-c3ccc(C(C)(C)C)cc3)nc3cc(=O)[nH]n23)cc1` yielded a max response of 28.6%.
In the case of `CC(=O)Nc1ccc(CC(=O)NCCC(c2ccccc2)c2ccccc2)cc1`, the Potency is reported as 15.8 µM (active).
With `Cc1cc(C)cc(C(=O)N2CC(=O)Nc3ccccc32)c1` the Potency was 0.704 µM (active).
For `CN(/N=C/c1ccc(N(C)C)cc1)C1=NS(=O)(=O)c2ccccc21`, the Potency was 5.59 µM (active).
In the case of `COc1ccccc1CNC(=O)c1ccc2nc3[nH]c4ccccc4c3nc2c1`, the max response is reported as 6.47%.
`Nc1ccccc1C=C1Cc2ccccc2C1=O` was tested, and the Potency was 7.31 µM (active).
`COC(=O)c1ccccc1NC(=O)C1CC(=O)N(c2ccc(OC)cc2)C1` (centres undefined) showed a max response of -25.1%.
With `COc1ccccc1NC(=O)Cc1ccc(-c2ccccc2)cc1` the max response was -14.2%.
With `N#C/C=C/N1CCN(C(=O)c2ccco2)CC1` the max response was -14.7%.
In the case of `COc1cc(/C=C2\SC(=Nc3ccccc3)NC2=O)cc(Cl)c1O`, the Potency is reported as 3.66 µM (active).
For `C=CCn1cc(/C=C/c2cc[n+](C)cc2)c2ccccc21`, the Potency was 0.886 µM (active).
In the case of `CCOC(=O)C1C(=O)C=C(/C=C/c2ccc(N(C)C)cc2)CC1c1ccccc1` (centres undefined), the Potency is reported as 4.61 µM (active).
